In PubChem BioAssay (Tox21):
Records with an inconclusive call do not appear. The source made the active and inactive calls. Unless noted, the call rests on the fitted dose curve; in most records, active means well fitted curve in the direction sought with a large enough effect in the repeat runs; inconclusive means weak or mixed curves; inactive means no such curve, though single readings can be large; an effect the other way counts as inactive or inconclusive.

Tests used:
[1] = biological target: Estrogen receptor beta (Homo sapiens) (UniProt Q92731); assay: qHTS assay to identify small molecule agonists of the estrogen receptor beta (ER-beta) signaling pathway (AID 1259377; active means well fitted activation curve with a large enough effect in the signal ratio in the repeat runs, not every such curve was filed as active; the % refers to the signal ratio)
In short: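 ER-beta-UAS-bla HEK293T cells in medium with 2% charcoal-stripped FBS were exposed to compounds for 16 h at 37C. Beta-lactamase reporter activity was read as fluorescence after 2 h with LiveBLAzer B/G FRET substrate at room temperature.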

[2] = biological target: Estrogen receptor beta (Homo sapiens) (UniProt Q92731); assay: qHTS assay to identify small molecule antagonists of the estrogen receptor beta (ER-beta) signaling pathway (AID 1259378; active means well fitted inhibition curve with a large enough effect in the signal ratio in the repeat runs, not every such curve was filed as active; the % refers to the signal ratio)
In short: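 ER-beta-UAS-bla HEK293T (GripTite) cells in 2% charcoal-stripped FBS medium were preincubated 6 hr at 37C, dosed with compound, then stimulated with 1 nM E2 (final) for 16 hr; beta-lactamase reporter read by B/G FRET fluorescence after 2 hr substrate loading.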

[3] = qHTS assay to identify small molecule agonists of the androgen receptor (AR) signaling pathway in the presence of an antagonist - cell viability counter screen (AID 1259379);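 further: MDA-kb2 human breast cancer cells carrying an MMTV luciferase reporter; series mostly up to about 92 µM; nearly all actives have a fitted effect of over 25% in size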
In short: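 In MDA-kb2 cells (human breast carcinoma, MMTV-luciferase), compounds at 15 concentrations plus 3.0uM nilutamide; 16 hr, 37C, 0% CO2; CellTiter-Fluor fluorescence read for viability.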

[4] = qHTS assay to identify small molecule agonists of the estrogen receptor beta (ER-beta) signaling pathway - cell viability counter screen (AID 1259380); further: nearly all actives have a fitted effect of over 30% in size
In short: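 Viability of ER-beta-UAS-bla HEK293T cells was determined by CellTiter-Glo luminescence following 16 hr treatment with test compounds at 37C.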

[5] = qHTS assay to identify small molecule antagonists of the estrogen receptor beta (ER-beta) signaling pathway - cell viability counter screen (AID 1259382); further: series mostly up to about 92 µM; nearly all actives have a fitted effect of over 55% in size
In short: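 Tox21 10K library tested in qHTS format on ER-beta-bla HEK293T cells stimulated with 1nM E2; 16 hr treatment at 37C. Same-well CellTiter-Glo luminescence served as the cell viability measure.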

[6] = qHTS assay to identify small molecule agonists or antagonists of the thyroid stimulating hormone receptor (TSHR) signaling pathway - wild type cell line counter screen (AID 1259384; calls by dose curve)
In short: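 Wild-type HEK293 cells were plated 18 h at 37 C/5% CO2, pin-dosed with compound plus Ro20-1724 medium, held 30 min at room temperature, then given cAMP-d2 and anti-cAMP-cryptate; fluorescence was read after 1 h. Fifteen concentrations, triplicate.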

[7] = biological target: Thyrotropin receptor (Homo sapiens) (UniProt P16473); assay: qHTS assay to identify small molecule antagonists of the thyroid stimulating hormone receptor (TSHR) signaling pathway (AID 1259385; calls by dose curve; further: nearly all actives have a fitted effect of over 20% in size)
In short: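 TSHR-HEK293 cells were plated and held 18 h at 37C/5% CO2, then given compound plus Ro20-1724 and stimulated with TSH at 1.5 ng/mL final. After 30 min at room temperature, cAMP was detected with cAMP-d2/anti-cAMP-cryptate (1 h) by fluorescence.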

[8] = qHTS assay to identify small molecule agonists of the estrogen receptor alpha (ER-alpha) signaling pathway in the presence of an antagonist - cell viability counter screen (AID 1259386);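 further: series mostly up to about 92 µM; cells exposed to compounds for 22 h at 37 °C before the viability read; nearly all actives have a fitted effect of over 30% in size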
In short: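 Fluorescent CellTiter-Fluor viability signal from VM7Luc4E2 cells, with the reagent added during the final hour of a 22hr compound exposure at 37C in the presence of 10.0nM ICI-182,780.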

[9] = biological target: Progesterone receptor (Homo sapiens) (UniProt P06401); assay: qHTS assay to identify small molecule agonists of the progesterone receptor (PR) signaling pathway (AID 1346784; calls by dose curve; further: nearly all actives have a fitted effect of over 30% in size)
In short: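 PR-UAS-bla HEK 293T cells (beta-lactamase reporter under UAS) in 2% charcoal-stripped FBS, dosed with 23 nL compound after 6 hr, incubated 16hr at 37C. LiveBLAzer B/G FRET substrate added, fluorescence read after 2 hours.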

[10] = biological target: Progesterone receptor (Homo sapiens) (UniProt P06401); assay: qHTS assay to identify small molecule antagonists of the progesterone receptor (PR) signaling pathway (AID 1346795; active means well fitted inhibition curve with a large enough effect in the signal ratio in the repeat runs, not every such curve was filed as active; the % refers to the signal ratio)
In short: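 PR-UAS-bla HEK293T cells with beta-lactamase reporter under UAS control, in 2% charcoal-stripped FBS, treated with compounds plus 1 nM promegestone (R5020, final) for 16 hr at 37C. Read-out: FRET beta-lactamase substrate fluorescence after 2 hr at room temperature.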

[11] = qHTS assay to identify small molecule agonists of the progesterone receptor (PR) signaling pathway - cell viability counter screen (AID 1346799; calls by dose curve; further: nearly all actives have a fitted effect of over 45% in size)
In short: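 Counter screen in the PR-UAS-bla HEK293T wells (2% charcoal-stripped FBS, 16 h compound exposure at 37 C) after the bla read. CellTiter-Glo added, 30 min at room temperature, luminescence read as cell viability.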

[12] = qHTS assay to identify small molecule antagonists of the TGF-beta/Smad signaling pathway - cell viability counter screen (AID 1346824); further: nearly all actives have a fitted effect of over 50% in size
In short: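 SBE-bla HEK 293T cells were plated overnight at 37 C, then given compounds in DMSO plus TGF-beta1 (added as 0.25 ng/mL solution) for 5 hr. After the bla read, CellTiter-Glo was added to the same wells and luminescence read after 30 min at room temperature.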

[13] = qHTS assay to identify small molecule agonists of the TGF-beta/Smad signaling pathway - cell viability counter screen (AID 1346829); further: top concentration of the series differs between compounds; nearly all actives have a fitted effect of over 45% in size
In short: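 In parallel with the Smad reporter read, viability of HEK 293T cells stably carrying SBE-bla is quantified by ATP luminescence following 5 hr compound treatment.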

[14] = qHTS assay to identify small molecule agonists of the TGF-beta/Smad signaling pathway (AID 1346859; active means well fitted activation curve with a large enough effect in the signal ratio in the repeat runs, not every such curve was filed as active; the % refers to the signal ratio; further: series mostly up to about 77 µM)
In short: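 SBE-bla HEK293T cells plated overnight, then compound exposure for 5 h at 37 C. Beta-lactamase reporter read with LiveBLAzer B/G FRET substrate after 2 h at room temperature, fluorescence at 405 nm excitation, 460/530 nm emission.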

[15] = biological target: Thyrotropin-releasing hormone receptor (Homo sapiens) (UniProt P34981); assay: qHTS assay to identify small molecule antagonists of the thyrotropin-releasing hormone receptor (TRHR) signaling pathway (AID 1346877; active means well fitted inhibition curve with a large enough effect in the repeat runs, not every such curve was filed as active; further: series mostly up to about 51 µM)
In short: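 In this cell-based calcium flux format, HEK293 cells expressing TRHR received test compound for 5 min before the agonist TRH (1 nM final). Dye loading lasted 2 h at 37 °C.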

[16] = biological target: Thyrotropin-releasing hormone receptor (Homo sapiens) (UniProt P34981); assay: qHTS assay to identify small molecule agonists of the thyrotropin-releasing hormone receptor (TRHR) signaling pathway (AID 1346891; calls by dose curve; further: series mostly up to about 58 µM)
In short: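 HEK293 cells expressing TRHR plated 18 h at 37 C/5% CO2, calcium dye-loaded 2 h at 37 C, then compound added (agonist mode); kinetic calcium fluorescence read 3 min at 1 s intervals; 15 concentrations in triplicate.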

[17] = Human pregnane X receptor (PXR) small molecule agonists, qHTS cell viability counter screen (AID 1346977); further: nearly all actives have a fitted effect of over 50% in size
In short: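 PXR-Luc HepG2 cells (2,000/well, 5% charcoal-stripped FBS) preincubated 5 hr, then exposed to compounds 24 hr at 37 C. Viability read in the same wells by CellTiter-Fluor fluorescence, reagent added at 23 hr, 1 hr incubation.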

[18] = qHTS assay to identify small molecule antagonists of the progesterone receptor (PR) signaling pathway - cell viability counter screen (AID 1346798); further: series mostly up to about 92 µM; nearly all actives have a fitted effect of over 50% in size
In short: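 PR-UAS-bla HEK293T cells, 3,000/well in 2% charcoal-stripped FBS medium, dosed with compounds plus R5020 agonist and incubated 16 h at 37C. Viability then measured in the same wells by CellTiter-Glo luminescence after 30 min at RT.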

[19] = biological target: Estrogen receptor (Homo sapiens) (UniProt P03372); assay: qHTS assay to identify small molecule agonists of the estrogen receptor alpha (ER-alpha) signaling pathway in the presence of an antagonist (AID 1259383; calls by dose curve; further: top concentration of the series differs between compounds; nearly all actives have a fitted effect of over 15% in size)
In short: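 In VM7Luc4E2 cells, 4,000 per well, compounds at 15 concentrations were co-incubated 22hr at 37C with 10.0nM final ICI-182,780. Luminescence from the stably transfected 4×ERE-luciferase reporter was recorded 30min after ONE-Glo addition.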

Measured: Potency

Chain of Progesterone receptor (Homo sapiens) (P06401 whole entry, looked up): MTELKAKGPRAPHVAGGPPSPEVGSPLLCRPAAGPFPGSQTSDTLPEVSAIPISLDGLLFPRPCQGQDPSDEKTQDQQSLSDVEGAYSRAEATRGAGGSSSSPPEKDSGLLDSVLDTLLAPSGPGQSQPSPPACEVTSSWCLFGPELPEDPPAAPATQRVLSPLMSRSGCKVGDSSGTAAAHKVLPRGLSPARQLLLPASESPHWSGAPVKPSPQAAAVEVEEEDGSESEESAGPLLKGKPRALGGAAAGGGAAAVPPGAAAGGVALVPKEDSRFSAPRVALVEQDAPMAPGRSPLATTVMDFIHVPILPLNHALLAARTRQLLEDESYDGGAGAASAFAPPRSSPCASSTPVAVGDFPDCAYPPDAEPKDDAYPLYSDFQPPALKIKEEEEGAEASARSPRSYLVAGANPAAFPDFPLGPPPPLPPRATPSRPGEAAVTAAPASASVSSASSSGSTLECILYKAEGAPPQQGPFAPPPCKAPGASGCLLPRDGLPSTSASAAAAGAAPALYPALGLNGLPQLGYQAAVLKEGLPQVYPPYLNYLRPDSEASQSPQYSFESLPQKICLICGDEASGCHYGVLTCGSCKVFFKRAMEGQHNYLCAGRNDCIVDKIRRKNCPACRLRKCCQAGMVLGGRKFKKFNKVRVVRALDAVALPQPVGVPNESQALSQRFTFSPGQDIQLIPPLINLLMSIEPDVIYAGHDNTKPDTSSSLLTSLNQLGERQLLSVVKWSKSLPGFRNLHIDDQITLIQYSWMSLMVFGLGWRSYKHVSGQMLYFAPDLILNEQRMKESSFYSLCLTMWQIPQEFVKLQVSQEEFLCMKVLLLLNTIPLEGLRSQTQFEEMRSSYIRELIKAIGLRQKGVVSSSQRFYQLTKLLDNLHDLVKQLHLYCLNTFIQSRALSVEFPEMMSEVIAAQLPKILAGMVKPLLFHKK
Chain of Thyrotropin receptor (Homo sapiens) (P16473 whole entry, looked up): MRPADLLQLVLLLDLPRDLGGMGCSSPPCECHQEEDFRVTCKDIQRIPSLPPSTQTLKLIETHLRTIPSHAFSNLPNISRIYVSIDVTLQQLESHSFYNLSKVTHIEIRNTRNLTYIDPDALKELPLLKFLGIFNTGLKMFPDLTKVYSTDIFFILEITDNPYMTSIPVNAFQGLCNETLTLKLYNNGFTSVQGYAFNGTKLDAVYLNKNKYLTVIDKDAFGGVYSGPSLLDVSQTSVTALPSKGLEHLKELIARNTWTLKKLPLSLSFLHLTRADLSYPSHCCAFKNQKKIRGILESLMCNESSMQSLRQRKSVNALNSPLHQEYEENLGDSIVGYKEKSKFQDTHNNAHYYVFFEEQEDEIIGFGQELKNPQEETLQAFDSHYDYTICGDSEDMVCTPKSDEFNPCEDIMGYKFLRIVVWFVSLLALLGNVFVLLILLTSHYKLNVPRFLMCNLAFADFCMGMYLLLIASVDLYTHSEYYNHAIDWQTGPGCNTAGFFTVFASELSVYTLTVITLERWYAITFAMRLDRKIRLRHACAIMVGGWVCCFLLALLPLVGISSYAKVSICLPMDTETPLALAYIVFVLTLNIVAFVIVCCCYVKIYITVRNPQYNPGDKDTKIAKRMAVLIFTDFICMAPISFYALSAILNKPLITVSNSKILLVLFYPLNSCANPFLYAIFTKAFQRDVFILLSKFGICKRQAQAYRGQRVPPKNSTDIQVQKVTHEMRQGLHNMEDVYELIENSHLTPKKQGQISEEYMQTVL
Chain of Thyrotropin-releasing hormone receptor (Homo sapiens) (P34981 whole entry, looked up): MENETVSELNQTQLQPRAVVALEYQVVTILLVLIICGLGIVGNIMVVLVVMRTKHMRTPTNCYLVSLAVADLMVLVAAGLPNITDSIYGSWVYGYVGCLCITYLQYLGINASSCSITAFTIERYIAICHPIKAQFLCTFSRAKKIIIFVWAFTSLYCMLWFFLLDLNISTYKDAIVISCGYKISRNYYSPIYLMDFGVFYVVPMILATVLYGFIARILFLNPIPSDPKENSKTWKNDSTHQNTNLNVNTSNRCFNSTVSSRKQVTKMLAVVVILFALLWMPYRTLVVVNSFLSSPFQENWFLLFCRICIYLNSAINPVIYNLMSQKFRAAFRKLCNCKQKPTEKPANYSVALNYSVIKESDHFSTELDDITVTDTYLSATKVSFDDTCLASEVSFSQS
Chain of Estrogen receptor beta (Homo sapiens) (Q92731 whole entry, looked up): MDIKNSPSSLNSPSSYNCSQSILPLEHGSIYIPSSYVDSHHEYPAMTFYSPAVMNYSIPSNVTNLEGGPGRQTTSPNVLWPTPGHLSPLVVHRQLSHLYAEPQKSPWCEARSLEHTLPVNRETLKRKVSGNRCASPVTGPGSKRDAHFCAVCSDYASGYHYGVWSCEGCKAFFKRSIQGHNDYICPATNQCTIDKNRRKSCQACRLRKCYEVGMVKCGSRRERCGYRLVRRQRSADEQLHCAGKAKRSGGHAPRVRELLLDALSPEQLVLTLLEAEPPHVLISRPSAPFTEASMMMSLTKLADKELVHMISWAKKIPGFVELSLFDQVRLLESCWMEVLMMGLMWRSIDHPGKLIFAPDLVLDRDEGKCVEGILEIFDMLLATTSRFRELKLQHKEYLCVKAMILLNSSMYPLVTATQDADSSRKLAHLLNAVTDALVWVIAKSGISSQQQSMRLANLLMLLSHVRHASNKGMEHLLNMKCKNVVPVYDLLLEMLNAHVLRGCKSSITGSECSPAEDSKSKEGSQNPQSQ
Chain of Estrogen receptor (Homo sapiens) (P03372 whole entry, looked up): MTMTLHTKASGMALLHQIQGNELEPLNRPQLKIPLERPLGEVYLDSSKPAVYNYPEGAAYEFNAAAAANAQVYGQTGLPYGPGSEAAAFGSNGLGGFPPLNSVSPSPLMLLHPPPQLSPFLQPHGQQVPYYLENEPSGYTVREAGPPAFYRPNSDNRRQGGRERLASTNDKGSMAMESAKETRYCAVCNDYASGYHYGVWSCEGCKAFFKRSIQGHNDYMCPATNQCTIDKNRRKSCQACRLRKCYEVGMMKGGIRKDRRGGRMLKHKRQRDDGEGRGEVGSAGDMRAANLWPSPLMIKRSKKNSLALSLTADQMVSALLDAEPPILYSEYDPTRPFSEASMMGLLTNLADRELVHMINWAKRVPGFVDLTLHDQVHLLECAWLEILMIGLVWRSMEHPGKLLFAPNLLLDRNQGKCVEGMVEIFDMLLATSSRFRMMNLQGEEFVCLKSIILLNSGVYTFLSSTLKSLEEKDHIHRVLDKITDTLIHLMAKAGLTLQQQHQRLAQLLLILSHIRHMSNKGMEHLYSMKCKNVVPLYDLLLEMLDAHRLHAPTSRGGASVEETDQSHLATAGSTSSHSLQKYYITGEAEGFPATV

CCCCOC(=O)CCCCC(=O)OCCCC
not listed: [18] | [19]
inactive: all other assays above

CC(=O)N[C@@H](Cc1ccc(O)cc1)C(=O)O
not listed: [5] | [15] | [16] | [19]
inactive: all other assays above

CC[C@H]1OC(=O)[C@H](C)[C@@H](O[C@H]2C[C@@](C)(OC)[C@@H](O)[C@H](C)O2)[C@H](C)[C@@H](O[C@@H]2O[C@H](C)C[C@H](N(C)C)[C@H]2O)[C@](C)(O)C[C@@H](C)C(=O)[C@H](C)[C@@H](O)[C@]1(C)O
not listed: [7] | [13] | [15] | [16] | [19]
inactive: all other assays above

CCNc1nc(N)nc(Cl)n1
not listed: [8] | [17] | [19]
inactive: all other assays above

CC(=O)OCC1=C(C(=O)O)N2C(=O)[C@@H](NC(=O)CSc3ccncc3)[C@H]2SC1
not listed: [10] | [13] | [19]
inactive: all other assays above

COc1ccc(C(=O)NCc2ccc(OCCN(C)C)cc2)cc1OC
not listed: [5] | [6] | [7] | [10] | [13]
inactive: all other assays above

CC1CCc2nccnc21 (stereo not drawn)
not listed: [6] | [7] | [8] | [13]
inactive: all other assays above

Cc1cc(CCC(=O)OCCOCCOCCOC(=O)CCc2cc(C)c(O)c(C(C)(C)C)c2)cc(C(C)(C)C)c1O
not listed: [9] | [13] | [19]
inactive: all other assays above
